“And” between values parts separate entries of the source, which are not always exact repeats. Equal values may be shown once. Hit rate of the full screen: of about 390,000 compounds, about 4,000 (1%) were called active. Entries that show only a call come without a potency. Roughly 7% stayed inconclusive and do not appear here. Calls come from the whole dose curve; as a rule, active = well fitted inhibition curve with a large enough effect; inconclusive = small, poorly fitted or top-dose-only effect, or another doubt; inactive = no such curve, though single readings can be large or run the other way. The sample as a whole holds a higher share of actives than the screen did. More than one record can exist for a structure, and the calls need not agree.
molecular target: DNA polymerase iota (Homo sapiens) (UniProt Q9UNA4); assay: qHTS for Inhibitors of Polymerase Iota; conditions: Pol iota fluorescent replication assay, 10 min; series mostly up to 115 µM
How it was run: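 Pol iota at 10 nM preincubated 15 min with compounds at room temperature; reaction started with fluorescent substrate, 50 nM final. Fluorescence read kinetically at 0 and 10 min; buffer-only wells as negative control.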
Potency is the fitted concentration of half-maximal effect.

Sequence of DNA polymerase iota (Homo sapiens) (Q9UNA4 whole entry, looked up): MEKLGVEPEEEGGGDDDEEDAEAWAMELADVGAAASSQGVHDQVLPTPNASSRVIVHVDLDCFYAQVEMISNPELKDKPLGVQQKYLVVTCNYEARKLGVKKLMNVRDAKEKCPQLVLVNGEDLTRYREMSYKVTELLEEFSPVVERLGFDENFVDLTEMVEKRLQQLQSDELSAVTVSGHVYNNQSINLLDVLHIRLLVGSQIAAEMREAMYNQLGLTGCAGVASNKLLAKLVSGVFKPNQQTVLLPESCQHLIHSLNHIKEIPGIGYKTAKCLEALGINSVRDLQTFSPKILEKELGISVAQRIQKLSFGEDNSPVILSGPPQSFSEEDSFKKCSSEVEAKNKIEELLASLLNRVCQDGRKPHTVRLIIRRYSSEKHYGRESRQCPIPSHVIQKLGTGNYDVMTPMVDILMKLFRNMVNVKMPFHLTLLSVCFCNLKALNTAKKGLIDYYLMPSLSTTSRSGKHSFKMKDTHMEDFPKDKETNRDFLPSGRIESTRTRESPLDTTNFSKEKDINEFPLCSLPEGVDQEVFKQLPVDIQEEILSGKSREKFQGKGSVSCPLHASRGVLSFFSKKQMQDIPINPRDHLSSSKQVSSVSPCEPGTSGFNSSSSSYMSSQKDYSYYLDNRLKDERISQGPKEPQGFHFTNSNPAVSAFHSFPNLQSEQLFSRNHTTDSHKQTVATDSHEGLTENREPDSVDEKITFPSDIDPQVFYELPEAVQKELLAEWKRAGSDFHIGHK

SMILES | Potency
COc1ccc(NC(=O)CSc2nc(NS(=O)(=O)c3ccc(C)cc3)cc(=O)[nH]2)cc1 | inactive
CCOc1cc2[nH]c(=O)n(Cc3ccc(C(=O)NCCN(CC)CC)cc3)c(=O)c2cc1OCC | inactive
CCn1cc(C(=O)NCc2ccc(C)cc2)c(=O)c2cc(S(=O)(=O)N3CCc4ccccc4C3)ccc21 | inactive
Cc1ccc(CNC(=O)CSC2=Nc3ccccc3C3=NC(C)C(=O)N23)cc1 (configuration not stated) | inactive
O=C(CN1C(=O)CCn2nc(-c3ccccc3)cc21)NCc1ccccc1 | inactive
CN(Cc1ccco1)S(=O)(=O)c1nnc(NC(=O)c2ccccc2)s1 | inactive and 44.7 µM (active)
CCC(C)Cn1c(O)cc2nn(-c3nc4ccccc4s3)c(=O)c-2c1C (configuration not stated) | 12.6 µM (active)
COc1cccc(N=C2SC(C(=O)Nc3cccc(Cl)c3)CC(=O)N2C)c1 (configuration not stated) | inactive
Cc1ccc2c(=O)c(C(=O)c3cccc(Cl)c3)cn(CC(=O)NCc3ccccc3)c2n1 | inactive
CN(C)c1ccc(/C=C/c2sc3ccccc3[n+]2CCCCBr)cc1 | inactive
CCCC(=O)N1c2ccc(-c3csc(N)n3)cc2CC1C (configuration not stated) | inactive
CC(C)c1ccc(NC(=S)NNc2ccc(Cl)c(C(=O)O)c2)cc1 | 11.2 µM (active)
CN(CCC#N)c1ccc(C=O)cc1 | inactive
O=C(COC(=O)c1ccccc1OCCOc1ccccc1)Nc1cccc(Br)c1 | inactive
CN(C)C(CNC(=O)c1cccc(C#N)c1)c1ccco1 (configuration not stated) | inactive
Cc1ccc(OCCSc2nc(C)c(Cc3ccccc3)c(=O)[nH]2)cc1 | inactive
Cc1ccc(-c2nc(Cn3c(=O)cc(-c4ccccc4)c4c(C)nn(C)c43)c(C)o2)cc1 | inactive
COc1cc(C(CC(=O)NCCC(C)C)N2Cc3ccccc3C2=O)cc(OC)c1OC (configuration not stated) | inactive
O=C(Nc1ccccc1)c1ccccc1OCc1ccccc1 | inactive
Cc1ccc(-c2nnc(Nc3ccc(OCC(N)=O)cc3)c3ccccc23)cc1S(=O)(=O)NCC1CCCO1 (configuration not stated) | inactive
COc1cccc2c1cc1c(=O)n(CC(=O)N3CCN(c4ccccc4)CC3)nc(C)n12 | inactive
COc1ccccc1CNC(=O)CS(=O)(=O)c1cccc2nsnc12 | inactive
CCOC(=O)N1CCC(c2cc(=O)n(-c3ccccc3)[nH]2)CC1 | 1.41 µM (active)

SMILES | Potency
Cc1cccc(N(C(=O)c2sc(C)nc2C)C(C(=O)NCC2CCCO2)c2ccccc2)c1 (configuration not stated) | inactive
COC(=O)C1=C(c2ccccc2)c2ccccc2S(=O)(=O)N1CC(=O)Nc1ccccc1C(F)(F)F | inactive
O=C(Nc1c(-c2ccc(F)cc2)nc2ccccn12)c1cccc(F)c1 | inactive
CCN1CCN(CCCNC(=O)c2cnn(-c3ccc(C)cc3C)c2C2CCN(C(=O)OC(C)(C)C)CC2)CC1 | inactive
Cc1ccc(S(=O)(=O)N(C)C)cc1NC(=O)C1Cc2ccccc2CN1C(=O)c1ccco1 (configuration not stated) | 22.4 µM (active)
CCc1ccc2nc3sc(C(=O)Nc4nnc(CC)s4)c(N)c3cc2c1 | 22.4 µM (active)
C=CC1C(OC2OC(CO)C(O)C(O)C2O)OC=C(C(=O)OC)C1CC1CC(=O)CC(CC(=O)CCc2ccc(O)cc2)O1 (configuration not stated) | inactive
CCOCCCn1c(SCC(=O)Nc2ccc(CC)cc2)nc2ccccc2c1=O | inactive
COc1cccc(CNC(=O)c2ccc3c(c2)sc2nc(-c4cccc(OC)c4)cn23)c1 | inactive
CCCCC(=O)OC1=CN(Cc2ccccc2)S(=O)(=O)c2ccccc21 | inactive
Cc1cccc(C(C)C)c1NC(=O)C(NS(=O)(=O)c1cccc2nsnc12)c1ccccc1 (configuration not stated) | inactive
COc1ccccc1CNC(=O)Cn1nc(C)c2nn(-c3ccc(Cl)cc3)c(C)c2c1=O | inactive
O=C(COc1ccc(Cl)cc1)N1CCN(S(=O)(=O)c2ccc(Cl)cc2)CC1 | inactive
COc1ccc(C(=O)Nc2cccc(/C=C(/CCC(=O)O)c3nc4ccccc4s3)c2)cc1 | 12.6 µM (active)
O=C(CCNC(=O)c1ccccc1)NN=Cc1ccc(Br)o1 | 35.5 µM (active)
COc1ccc(CNC(=O)Cn2nnc(-c3ccc(S(C)(=O)=O)cc3)n2)cc1 | inactive
CC1C(=O)Nc2ccc(S(=O)(=O)N3CCN(c4ccccc4F)CC3)cc2NC1=O (configuration not stated) | inactive
Cc1cc(NC(=O)CSc2ncc(C(=O)Nc3ccc(Cl)cc3)c(=O)n2C)no1 | inactive
Cc1cc(OC(C)C(=O)Nc2sc3c(c2C(N)=O)CCCC3)ccc1Cl (configuration not stated) | inactive
Cc1ccsc1C(=O)NCCc1ccco1 | 39.8 µM (active)
CCOC(=O)c1ccc(NC(=O)c2csc3c2CCCCC3)cc1 | inactive
Cc1cc(-c2n[nH]c(=S)n2/N=C/c2ccco2)n[nH]1 | 44.7 µM (active)
CC(=O)Nc1ccc(S(=O)(=O)NC2(C(F)(F)F)C(=O)Nc3c2c(=O)[nH]c(=O)n3Cc2ccccc2)cc1 (configuration not stated) | inactive

SMILES | Potency
CC(=O)c1ccc(NC(=O)c2nc3nc(C)cc(C(F)F)n3n2)cc1 | inactive
CCOc1ccc(NC(=O)C/C(C)=N/NC(=O)Cc2cccs2)cc1 | inactive
O=C(Nc1ccc(-c2ccc3nncn3n2)cc1)C1CCCCC1 | inactive
O=S(=O)(NCc1ccco1)c1cnc(Cl)c(Cl)c1 | inactive
COC(=O)c1ccc(Cn2c(SCC(=O)N(C)c3ccccc3)nc3ccccc32)cc1 | inactive
O=c1nc2s/c(=C\c3ccco3)c(=O)n2nc1Cc1ccccc1 | 7.94 µM (active)
ClC/C=C/C[n+]1ccccc1Cl | inactive
O=C(Cc1ccccc1)Nc1cccc(C(=O)N/N=C/c2ccco2)c1 | inactive
CC1(C)Cc2ccccc2-c2c[nH]c(=O)n21 | inactive
CN(N=O)c1ccc(C=C2c3ccccc3-c3ccccc32)cc1 | inactive
CC(NC(=O)CCc1cn(Cc2ccccc2Cl)c2ccccc12)c1ccccc1 (configuration not stated) | inactive
O=C1CCCc2cc(S(=O)(=O)N3CCCC(C(=O)NCc4ccccc4)C3)ccc2N1 (configuration not stated) | inactive
CCc1ccc(OCCCn2c(CCCNC(=O)C3CCCCC3)nc3ccccc32)cc1 | inactive
Cc1ccc(CN(C(=O)COc2ccc(Cl)cc2C)C2CCS(=O)(=O)C2)o1 (configuration not stated) | inactive
O=C(CCCOc1ccccc1)NCc1ccco1 | inactive
CCc1ccc(NC(=O)C2CCCN2S(=O)(=O)c2ccc3nc(-c4ccccc4)[nH]c3c2)cc1 (configuration not stated) | 89.1 µM (active)
COc1cc(/C=C/C(=O)OCC(=O)NC(=O)NCc2ccccc2)ccc1OCC#N | inactive
O=C(COC(=O)CCc1ccc(S(=O)(=O)N2CCOCC2)cc1)Nc1cccc(Cl)c1 | inactive
COc1ccccc1-c1ccnc2[nH]n(-c3ccccc3)c(=O)c12 | inactive
Cc1ccc(Cl)cc1NC(=O)/C(C#N)=C\c1cn(Cc2ccc(F)cc2)c2ccccc12 | 89.1 µM (active)
CCCN1CCN(C(=O)Cn2ncc3ccccc32)CC1 | 39.8 µM (active)
Cn1c(=O)sc2cc(NS(=O)(=O)c3ccc(C(C)(C)C)cc3)ccc21 | inactive
O=C(COC(=O)c1cnc(Cl)c(Cl)c1)NCc1ccco1 | 17.8 µM (active)

SMILES | Potency
CCOc1ccc(NC(=O)c2ccc(NC(=O)COC(=O)c3ccc(NC(=O)CC#N)cc3)cc2)cc1 | 8.91 µM (active)
COc1ccc(NC(=O)C2CCCN(S(=O)(=O)c3cccc4nonc34)C2)cc1Cl (configuration not stated) | inactive
CN(c1ccccc1)S(=O)(=O)c1ccc(Cl)c(C(=O)OCC(=O)NCc2ccco2)c1 | 44.7 µM (active)
Cc1ccc(S(=O)(=O)c2nc(-c3ccco3)oc2SCC(=O)Nc2ccc(F)cc2)cc1 | inactive
CC(=O)N1c2ccccc2N(Cc2ccc([N+](=O)[O-])cc2)C(=O)C1(C)C | inactive
CN(Cc1ccccc1)C(=O)c1cn(C)c2ccc(S(=O)(=O)N(C)C3CCCCC3)cc2c1=O | inactive
O=C(Cc1ccccn1)c1ccc(O)cc1O | inactive
Cc1cccc(CCNC(=O)c2ccc3c(c2)nc2n3CCC(C)C2)c1 (configuration not stated) | inactive
Cc1ccc(NC(=O)c2nc(S(=O)(=O)Cc3cccc(C)c3)ncc2Cl)cc1 | inactive
CCCc1cc(=O)oc2c(C)c(OCC(=O)NCc3ccccn3)ccc12 | inactive
Cc1[nH]n(-c2ccc([N+](=O)[O-])cc2)c(=O)c1C=NCCN1CCN(C(=O)c2ccccc2F)CC1 | inactive
c1ccc(Cn2nnc3c(N4CCCCC4)ncnc32)cc1 | inactive
Cc1c(CC(=O)N2CCN(C(=O)C3COc4ccccc4O3)CC2)c(=O)oc2c(O)c(O)ccc12 (configuration not stated) | 3.16 µM (active)
COc1cccc(-c2nn(-c3ccccc3)cc2/C=C(\C#N)C(=O)NCCCn2ccnc2)c1 | inactive
CC(C)(C)n1ncc2c(=O)n(Cc3ccc(C(=O)c4ccccc4)cc3)cnc21 | inactive
Cc1ccc(CN(C(=O)c2ccccc2[N+](=O)[O-])c2ccccn2)cc1 | inactive
COc1ccc(Cn2c(=O)[nH]c3cc(C(=O)N4CCN(C(=O)c5ccco5)CC4)ccc3c2=O)cc1 | inactive
COc1ccccc1CNC(=O)c1ccc(CS(=O)c2ccccc2Cl)o1 (configuration not stated) | inactive
CCOC(=O)C1CCCN(C(=O)Cn2ncc3c(C)n(Cc4ccc(F)cc4)c(C)c3c2=O)C1 (configuration not stated) | inactive
CN(C)c1ccc(C=Nc2ccc(/C=C/c3ccnc4ccccc34)cc2)cc1 | inactive
O=C(CSCc1cnn(-c2ccccc2)c1-n1cccc1)NCc1ccccc1Br | inactive
COc1ccc(C(=O)n2nc(-c3ccc(Cl)cc3)nc2N)cc1OC | inactive
Cc1cc(C(=O)OCC(=O)NCc2ccco2)c(C)n1-c1ccccc1 | 22.4 µM (active)

Source: PubChem BioAssay AID588590 (National Center for Advancing Translational Sciences (NCATS), 2011)
